# Assay results from PubChem BioAssay AID624396 (The Scripps Research Institute Molecular Screening Center, 2012).
# The source made the active and inactive calls.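 Rule for the calls: active = over 15% of cells apoptotic at 25 µM, or half-maximal dose of 10 µM or lower; inactive = the rest.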
# Test system: BCL2 1863
# Experiment: pro-apoptotic nuclear morphology in cancer cells – imaging, DAPI staining, cell line panel, probe, mechanism study for MCL1-BIM inhibitor project, late-stage follow-up (AID 624396)
# Conditions: at 25 µM, active compounds read high
smiles,measurement,value
CCN1CCN(C(c2ccc(C(F)(F)F)cc2)c2ccc3cccnc3c2O)CC1 (stereo unspecified),apoptosis,21% (active)
